Laboratory results: PubChem BioAssay (NCI)
Compounds without any hit were thinned out: in the full panel of roughly 79,000, 15% have a hit. Activity calls are given as the source filed them. Cut-off read from the data, not from the text of the source: active = growth inhibition above about 70%; inactive = the rest.

Experiments:
[1] = NCI Yeast Anticancer Drug Screen. Data for the rad52 strain (AID 147);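 note: 0% = growth of vehicle-treated control cultures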; conditions: S. cerevisiae rad52 mutant growth inhibition, hits give high values
Summary of the method: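 Here a repair-compromised yeast strain receives each compound; its growth is then quantified and normalised to vehicle-only controls.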

[2] = NCI Yeast Anticancer Drug Screen. Data for the rad50EPP+ strain (AID 151);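 note: 0% = growth of vehicle-treated control cultures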; conditions: S. cerevisiae rad50 mutant strain, hits give high values
Summary of the method: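 Read-out is yeast growth inhibition relative to vehicle; cells used were the rad50EPP+ strain.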

[3] = NCI Yeast Anticancer Drug Screen. Data for the mgt1 strain (AID 153); conditions: S. cerevisiae mgt1 mutant growth inhibition, hits give high values
Summary of the method: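 Measured: inhibition of mgt1 yeast growth by compound, normalized to vehicle-treated cultures.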

[4] = NCI Yeast Anticancer Drug Screen. Data for the rad50 strain (AID 155);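 note: 0% = growth of vehicle-only cultures of the same strain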; conditions: S. cerevisiae rad50 strain growth inhibition, hits give high values
Summary of the method: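 Cells are treated with compound, grown, and their growth is then scored against vehicle-only cultures of the same repair-deficient yeast strain.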

[5] = NCI Yeast Anticancer Drug Screen. Data for the mec2-1 strain (AID 157); conditions: S. cerevisiae mec2-1 strain, hits give high values
Summary of the method: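 Using mec2-1 yeast: add compound, measure growth, express inhibition versus vehicle-treated cultures.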

[6] = NCI Yeast Anticancer Drug Screen. Data for the rad14 strain (AID 159);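 note: 0% = growth of vehicle-treated control cultures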; conditions: S. cerevisiae rad14 strain growth inhibition, hits give high values
Summary of the method: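 Readout: yeast growth inhibition, referenced to vehicle-only cultures. Strain bears a defined alteration in DNA damage repair.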

[7] = NCI Yeast Anticancer Drug Screen. Data for the sgs1 mgt1 strain (AID 161);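 note: 0% = growth of cultures given vehicle only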; conditions: S. cerevisiae sgs1 mgt1 strain, hits give high values
Summary of the method: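 This yeast growth screen uses a strain with defined DNA-repair lesions; compound-treated growth is compared with vehicle-treated growth.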

[8] = NCI Yeast Anticancer Drug Screen. Data for the CLN2oe strain (AID 163);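 note: 0% = growth of vehicle-only control cultures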; conditions: S. cerevisiae CLN2oe strain, hits give high values
Summary of the method: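 Whole-cell yeast growth assay. A strain engineered for altered cell-cycle control received compound, and inhibition relative to vehicle-treated cultures was recorded.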

[9] = NCI Yeast Anticancer Drug Screen. Data for the cln2 rad14 strain (AID 165);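 note: 0% = growth equal to vehicle treated cultures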; conditions: S. cerevisiae cln2 rad14 strain, hits give high values
Summary of the method: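 Yeast strain cln2 rad14, bearing defects in cell cycle control and DNA repair, serves as the test system; values reflect growth inhibition compared with vehicle.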

[10] = NCI Yeast Anticancer Drug Screen. Data for the bub3 strain (AID 167); conditions: S. cerevisiae bub3 mutant strain, hits give high values
Summary of the method: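 Part of a panel of yeast mutants defective in DNA damage repair or cell cycle regulation. Each strain is grown with compound, and inhibition is calculated relative to solvent-treated cultures.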

[11] = NCI Yeast Anticancer Drug Screen. Data for the wt2 strain (AID 169);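 note: 0% = growth of vehicle-treated yeast cultures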; conditions: S. cerevisiae wt2 strain growth inhibition, hits give high values
Summary of the method: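 Treated yeast vs. vehicle-treated yeast: growth inhibition determined.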

[12] = NCI Yeast Anticancer Drug Screen. Data for the mlh1 strain (AID 171);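 note: 0% = growth of vehicle-treated control cultures of the same strain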; conditions: S. cerevisiae mlh1 strain growth inhibition, hits give high values
Summary of the method: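 A yeast strain with a defined genetic lesion serves as the test organism. Cultures receive compound or vehicle, and growth is measured.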

[13] = NCI Yeast Anticancer Drug Screen. Data for the mlh1 rad18 strain (AID 175); conditions: S. cerevisiae mlh1 rad18 strain growth inhibition, hits give high values
Summary of the method: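 Steps: expose repair-defective yeast to compound; measure growth; express inhibition against vehicle-treated controls.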

[14] = NCI Yeast Anticancer Drug Screen. Data for the rad18 strain (AID 177); conditions: S. cerevisiae rad18 mutant growth inhibition, hits give high values
Summary of the method: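 Measured value is growth inhibition of a yeast strain bearing a DNA repair alteration, referenced to vehicle-treated cells.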

[15] = NCI Yeast Anticancer Drug Screen. Data for the sgs1 strain (AID 173);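 note: 0% = growth of vehicle-only control cultures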; conditions: S. cerevisiae sgs1 mutant, hits give high values
Summary of the method: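 A genetically defined yeast mutant is incubated with the test compound, and its growth is compared to that of the same strain given vehicle.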

[16] = at 5.0 µM (retest, dose inferred, filed as 0.5)
[17] = at 50.0 µM (retest, dose inferred, filed as 5.0)

Measured: growth inhibition

O=C1C=C(Cl)C(=O)N1c1cccc(Cl)c1
inactive: [1]; at 1.2 µM 6% | [2]; at 1.2 µM 41% | [3]; at 1.2 µM -3% | [3]; at 3.7 µM 67% | [4]; at 1.2 µM 11% | [5]; at 1.2 µM -6% | [5]; at 3.7 µM 63% | [5]; [16] 8% | [6]; at 1.2 µM 34% | [7]; [16] 11% | [8]; at 1.2 µM -13% | [8]; at 3.7 µM 33% | [9]; [16] 3% | [10]; at 1.2 µM 55% | [10]; [16] 65% | [11]; at 1.2 µM 30% | [12]; at 1.2 µM -11% | [12]; at 3.7 µM 58% | [13]; [16] 0% | [14]; at 1.2 µM -1% | [14]; at 3.7 µM 36%
active: [1]; at 3.7 µM 89% | [1]; at 11.0 µM 99% | [1]; at 33.0 µM 99% | [1]; at 100.0 µM 99% | [2]; at 3.7 µM 96% | [2]; at 11.0 µM 99% | [2]; at 33.0 µM 99% | [2]; at 100.0 µM 99% | [3]; at 11.0 µM 99% | [3]; at 33.0 µM 99% | [3]; at 100.0 µM 100% | [4]; at 3.7 µM 86% | [4]; [16] 87% | [4]; at 11.0 µM 99% | [4]; at 33.0 µM 99% | [4]; [17] 97% | [4]; at 50.0 µM 99.5% | [4]; at 100.0 µM 99% | [5]; at 11.0 µM 99% | [5]; at 33.0 µM 100% | [5]; [17] 99% | [5]; at 50.0 µM 99.6% | [5]; at 100.0 µM 99% | [6]; at 3.7 µM 97% | [6]; at 11.0 µM 100% | [6]; at 33.0 µM 100% | [6]; at 100.0 µM 100% | [7]; [17] 99% | [7]; at 50.0 µM 99.5% | [8]; at 11.0 µM 99% | [8]; at 33.0 µM 99% | [8]; at 100.0 µM 99% | [9]; [17] 98% | [9]; at 50.0 µM 99.4% | [10]; at 3.7 µM 93% | [10]; at 11.0 µM 99% | [10]; at 33.0 µM 99% | [10]; [17] 98% | [10]; at 50.0 µM 99.5% | [10]; at 100.0 µM 100% | [11]; at 3.7 µM 99% | [11]; at 11.0 µM 100% | [11]; at 33.0 µM 100% | [11]; at 100.0 µM 100% | [12]; at 11.0 µM 99% | [12]; at 33.0 µM 100% | [12]; at 100.0 µM 100% | [13]; [17] 95% | [13]; at 50.0 µM 99.5% | [14]; at 11.0 µM 99% | [14]; at 33.0 µM 99% | [14]; at 100.0 µM 99%

NCCNCCNc1ccc(NCCNCCN)c2c1C(=O)c1c(O)ccc(O)c1C2=O
active: [1]; at 11.0 µM 91% | [1]; at 33.0 µM 93% | [1]; at 100.0 µM 85% | [2]; at 33.0 µM 84% | [4]; at 11.0 µM 82% | [4]; at 33.0 µM 88% | [4]; at 50.0 µM 87.7% | [4]; at 100.0 µM 84%
inactive: [1]; at 1.2 µM 34% | [1]; at 3.7 µM 48% | [2]; at 1.2 µM 9% | [2]; at 3.7 µM 36% | [2]; at 11.0 µM 69% | [2]; at 100.0 µM 69% | [3]; at 1.2 µM -2% | [3]; at 3.7 µM 0% | [3]; at 11.0 µM 1% | [3]; at 33.0 µM 7% | [3]; at 100.0 µM 19% | [4]; at 1.2 µM 17% | [4]; at 3.7 µM 49% | [4]; [16] 20% | [4]; [17] 66% | [5]; at 1.2 µM 27% | [5]; at 3.7 µM 1% | [5]; [16] 0% | [5]; at 11.0 µM -7% | [5]; at 33.0 µM 11% | [5]; [17] 45% | [5]; at 50.0 µM 0.2% | [5]; at 100.0 µM 31% | [6]; at 1.2 µM -4% | [6]; at 3.7 µM -2% | [6]; at 11.0 µM 0% | [6]; at 33.0 µM 5% | [6]; at 100.0 µM 15% | [7]; [16] -6% | [7]; [17] 8% | [7]; at 50.0 µM 15.1% | [8]; at 1.2 µM -10% | [8]; at 3.7 µM -7% | [8]; at 11.0 µM -10% | [8]; at 33.0 µM -9% | [8]; at 100.0 µM 40% | [9]; [16] 32% | [9]; [17] 34% | [9]; at 50.0 µM 7% | [10]; at 1.2 µM -4% | [10]; at 3.7 µM -11% | [10]; [16] 20% | [10]; at 11.0 µM -10% | [10]; at 33.0 µM -8% | [10]; [17] -1% | [10]; at 50.0 µM -1.95% | [10]; at 100.0 µM 20% | [12]; at 1.2 µM 0% | [12]; at 3.7 µM -2% | [12]; at 11.0 µM -1% | [12]; at 33.0 µM -1% | [12]; at 100.0 µM 16% | [15]; at 1.2 µM 1% | [15]; at 3.7 µM 4% | [15]; at 11.0 µM 2% | [15]; at 33.0 µM 13% | [15]; at 100.0 µM 25% | [13]; [16] 11% | [13]; [17] 0% | [13]; at 50.0 µM 16.5% | [14]; at 1.2 µM 4% | [14]; at 3.7 µM 2% | [14]; at 11.0 µM 9% | [14]; at 33.0 µM 22% | [14]; at 100.0 µM 48%
